Experiment [1] can be described thus: Quantitative High-Throughput drug screen in 47 multiple myeloma cell lines against the NCATS MIPE library collection: KMS12PE_JCRB cell viability assay (AID 1918972). Also: nearly all actives have a fitted effect of over 30% in size. In short, it runs like this: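 Myeloma cells (500 per well) were exposed to MIPE 4.0 compounds by pin transfer and incubated 48 hours at 37C, 5% CO2. Viability was read as ATP by CellTiter-Glo luminescence, normalised to DMSO (100%) and media-only (0%) wells.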

A short description of experiment [2]: Quantitative High-Throughput drug screen in 47 multiple myeloma cell lines against the NCATS MIPE library collection: KMS20_JCRB cell viability assay (AID 1918973). Also: nearly all actives have a fitted effect of over 45% in size. In a few lines: (§1)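 Relative luminescence from CellTiter-Glo served as the viability signal, referenced to DMSO-treated (100%) and cell-free medium (0%) controls. Treatment lasted 48 hours at 37C with 500 cells per well.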

Experiment [3] can be described thus: Quantitative High-Throughput drug screen in 47 multiple myeloma cell lines against the NCATS MIPE library collection: KMS21BM_JCRB cell viability assay (AID 1918974). To be noted: ATP luminescence, 48 h; viability: at 45.8 µM (top of the series). In short, it runs like this: as §1
Experiment [4] can be described thus: Quantitative High-Throughput drug screen in 47 multiple myeloma cell lines against the NCATS MIPE library collection: KMS26_JCRB cell viability assay (AID 1918975). Also: nearly all actives have a fitted effect of over 45% in size. In short, it runs like this: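 Approved and investigational drugs from MIPE 4.0 were added by pin tool to 500 cells per well. After 48 hours at 37C, ATP-based CellTiter-Glo luminescence indicated remaining viability.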

Experiment [5] is described as follows: Quantitative High-Throughput drug screen in 47 multiple myeloma cell lines against the NCATS MIPE library collection: MOLP8_DSMZ cell viability assay (AID 1918977). Also: nearly all actives have a fitted effect of over 45% in size. In a few lines: (§2)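 Myeloma cells (500/well) treated with MIPE 4.0 compounds for 48 h at 37 °C, 5% CO2. Viability read as ATP via CellTiter-Glo luminescence after 5 min at RT; DMSO-only wells = 100%, media-only = 0% viability.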

The nature of experiment [6]: Quantitative High-Throughput drug screen in 47 multiple myeloma cell lines against the NCATS MIPE library collection: NCIH929_DSMZ cell viability assay (AID 1918978). Also: nearly all actives have a fitted effect of over 35% in size. In a few lines:
as §2

Experiment [7] in a line: Quantitative High-Throughput drug screen in 47 multiple myeloma cell lines against the NCATS MIPE library collection: MM1R_ATCC cell viability assay (AID 1918981). Also: nearly all actives have a fitted effect of over 35% in size. In short, it runs like this:
as §2

Experiment [8] is described as follows: Quantitative High-Throughput drug screen in 47 multiple myeloma cell lines against the NCATS MIPE library collection: OCIMY1_PLB cell viability assay (AID 1918979). Also: nearly all actives have a fitted effect of over 35% in size. In short, it runs like this:
as §2

Experiment [9] is described as follows: Quantitative High-Throughput drug screen in 47 multiple myeloma cell lines against the NCATS MIPE library collection: MM1S_ATCC cell viability assay (AID 1918980). Also: nearly all actives have a fitted effect of over 45% in size. In a few lines:
as §2

The nature of experiment [10]: Quantitative High-Throughput drug screen in 47 multiple myeloma cell lines against the NCATS MIPE library collection: MMM1_PLB cell viability assay (AID 1918976). Also: nearly all actives have a fitted effect of over 35% in size. In a few lines:
as §2

Inconclusive results are not listed. Active and inactive are the calls of the source. Calls follow the shape of the dose curve; as a rule, active = well fitted curve in the direction sought with a large enough effect; inconclusive = small, poorly fitted or top-dose-only effect, or another doubt; inactive = no such curve, though single readings can be large; an effect the other way counts as inactive or inconclusive.
Potency is read from the fitted curve at half-maximal effect.

As to `CSc1cccc(Nc2ncc3cc(-c4c(Cl)cccc4Cl)c(=O)n(C)c3n2)c1`, the Potency in [1] is 0.059 µM (active); in experiment [2], 0.0105 µM (active); in experiment [3], 0.0209 µM (active); in [4], 9.35 µM (active); in experiment [5], 0.833 µM (active); in experiment [6] it was 13.2 µM (active). In experiment [7], the Potency is 2.35 µM (active).

For the molecule `N#CC(c1ccc(Cl)cc1)c1c(Cl)cc(-n2ncc(=O)[nH]c2=O)cc1Cl` (centres undefined), the Potency in experiment [1] was 13.2 µM (active); in [2], 3.72 µM (active); in [3], 0.235 µM (active); in [6], 18.7 µM (active); in experiment [9], 20.9 µM (active); in [7] it was 2.64 µM (active). The Potency entry in experiment [4], in experiment [5] and in experiment [8] was “inactive” in each case.

Take `CC(C)Oc1cc(Nc2nc(N[C@@H](C)c3ccc(F)cn3)ncc2Cl)[nH]n1`: the Potency in experiment [1] was 23.5 µM (active); in experiment [2], 4.69 µM (active); in experiment [3] it was 5.26 µM (active); in experiment [6], 5.26 µM (active); in experiment [9], 23.5 µM (active); in experiment [7], 26.4 µM (active).

Regarding `CN[C@@H]1CN(c2ccc3c(=O)c(C(=O)O)cn(-c4nccs4)c3n2)C[C@@H]1OC`, the Potency result in experiment [1] is “inactive”. In addition, the Potency in experiment [2] was 6.45 µM (active); in experiment [4], 18.2 µM (active); in experiment [10], 8.12 µM (active); in experiment [5], 6.45 µM (active); in [6], 1.62 µM (active); in [9] it was 0.257 µM (active). Besides, the Potency in experiment [7] was 0.407 µM (active).

On to `CN(C)CCOc1ccc(-c2nc(-c3ccc4c(c3)CCC4=NO)c(-c3ccncc3)[nH]2)cc1`, for which the Potency in experiment [1] is 10.5 µM (active); in experiment [2], 6.62 µM (active); in experiment [3], 7.43 µM (active); in experiment [4], 18.7 µM (active); in [10], 20.9 µM (active); in experiment [5], 14.8 µM (active). In addition, the Potency is 16.6 µM (active) in [6], 20.9 µM (active) in experiment [8], 18.7 µM (active) in [9] and 18.7 µM (active) in [7].

With `CCCCCOC(=O)Nc1nc(=O)n([C@@H]2O[C@H](C)[C@@H](O)C2O)cc1F` (some centres undefined), the Potency result in experiment [1], in experiment [2], in experiment [4], in [10], in experiment [5] and in experiment [8] was “inactive” each time. For the same molecule, the Potency entry in experiment [7] was “inactive”.

For `O=C(c1ccc(C(=O)N2CCC(N3CCCC3)CC2)c(Nc2ccccc2)c1)N1CCC(N2CCCC2)CC1`, the Potency entry in experiment [1], in experiment [2], in [3], in experiment [6], in [8] and in [7] was “inactive” each time.

Regarding `CCC(C)SSc1ncc[nH]1` (centres undefined), the Potency was 9.35 µM (active) in [1]; 5.26 µM (active) in experiment [2]; 8.33 µM (active) in experiment [3]; 3.72 µM (active) in experiment [4]; 7.43 µM (active) in experiment [10]; 3.72 µM (active) in [6]. Also, the Potency in experiment [8] is 8.33 µM (active); in experiment [7], 5.26 µM (active).

For `COc1ccc2c(c1)c(C1=C(c3c[nH]c4ccccc34)C(=O)NC1=O)cn2CCCN(C)C`, the Potency in experiment [1] is 16.6 µM (active); in experiment [2] it was 14.8 µM (active); in [3] it was 0.469 µM (active); in experiment [5], 14.8 µM (active); in experiment [6] it was 23.5 µM (active); in [7] it was 23.5 µM (active).

For `CC(C)n1c(C=C[C@H](O)C[C@H](O)CC(=O)O)c(-c2ccc(F)cc2)c2ccccc21`, the Potency is 3.32 µM (active) in [1]; 20.9 µM (active) in experiment [2]; 29.6 µM (active) in experiment [3]; 2.96 µM (active) in [5]; 13.2 µM (active) in experiment [6].

For `CO[C@@H]1C(N(C)C(=O)c2ccccc2)C[C@H]2O[C@]1(C)n1c3ccccc3c3c4c(c5c6ccccc6n2c5c31)C(=O)NC4=O` (some centres undefined), the figures for the Potency in experiment [1], in [2] and in experiment [4] were 1.66 µM (active), 3.72 µM (active) and 1.32 µM (active), respectively.

In the case of `O=C(c1ccc(C=Cc2n[nH]c3ccccc23)cc1)N1CCNCC1`, the Potency in experiment [1] was 2.35 µM (active); in experiment [2] it was 1.87 µM (active); in experiment [3], 0.59 µM (active); in experiment [4] it was 16.6 µM (active); in [10] it was 5.26 µM (active); in [5], 16.6 µM (active). Also, the results for the Potency in experiment [6], in experiment [9] and in experiment [7] were 2.35 µM (active), 16.6 µM (active) and 13.2 µM (active), respectively.

For `NS(=O)(=O)c1ccc(Nc2nc(OCC3CCCCC3)c3[nH]cnc3n2)cc1`, the Potency was 20.9 µM (active) in experiment [1]; 20.9 µM (active) in experiment [2]; 4.18 µM (active) in experiment [3]; 2.09 µM (active) in experiment [10]; 4.18 µM (active) in experiment [6]; 18.7 µM (active) in [9]. The Potency in experiment [7] is 14.8 µM (active). The Potency result in experiment [8] was “inactive”.

As to `COc1ccc2ccc(=O)oc2c1CC=C(C)C`, the Potency in [1] was 20.9 µM (active); in experiment [4] it was 10.5 µM (active); in experiment [10], 16.6 µM (active); in experiment [5] it was 8.33 µM (active); in experiment [8], 23.5 µM (active); in experiment [9] it was 2.96 µM (active). Besides, in [7], the Potency is 13.2 µM (active). Besides, the Potency entry in experiment [2] and in experiment [6] was “inactive” in each case.

Consider `Clc1ccc(C2(c3ccc(-c4cn[nH]c4)cc3)CCNCC2)cc1`, for which the Potency in [1] was 23.5 µM (active); in [2], 5.26 µM (active); in experiment [4], 20.9 µM (active); in experiment [10] it was 1.48 µM (active); in [5], 20.9 µM (active); in experiment [8], 23.5 µM (active). Also, the Potency in experiment [9] is 14.8 µM (active); in experiment [7] it was 10.5 µM (active).

As to `c1cc(OCCN2CCCCC2)cc(-c2n[nH]c3ccc(-c4ncn[nH]4)cc23)c1`, the Potency was 23.5 µM (active) in [1]; 18.7 µM (active) in experiment [2]; 3.72 µM (active) in [3]; 8.33 µM (active) in [6]; 23.5 µM (active) in experiment [9]; 26.4 µM (active) in experiment [7].

For the molecule `O=c1[nH]nc(OCCCc2ccc(Cl)cc2)c(NCc2cccnc2)c1Br`, the Potency in [1] is 2.64 µM (active); in experiment [2], 1.05 µM (active); in experiment [3], 4.69 µM (active); in experiment [4], 14.8 µM (active); in [10], 16.6 µM (active); in [6], 7.43 µM (active). Besides, the Potency in experiment [8] was 18.7 µM (active); in experiment [9] it was 8.33 µM (active); in [7], 16.6 µM (active).

The values above are taken from PubChem BioAssay (NCATS).
